Measurements taken from PubChem BioAssay.
The source made the active and inactive calls. Cut-off read from the data, not from the text of the source, unless noted: active = inhibition above about 28%; inactive = the rest.

Columns and labels:
[1] = StAR promoter reporter inhibitors, counter-screen for LRH-1 inverse agonist project, cell-based, luminescence, high throughput (AID 651611); conditions: StAR promoter luciferase reporter counterscreen, at 3.6 µM, stronger effect = higher value
[2] = target: Nuclear receptor subfamily 5 group A member 2 (Homo sapiens) (UniProt O00482); assay: LRH-1 (NR5A2) inverse agonists, retest, confirmation, cell-based, luminescence (AID 651613; in the data active = inhibition above about 42%;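 note: HEK293T cells co-transfected with LRH-1 and StAR promoter luciferase reporter; 0% = vehicle wells and 100% = parental cells lacking receptor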); conditions: cell-based LRH-1 luciferase reporter, inverse agonism; at 3.6 µM; stronger effect = higher value
Sequence of Nuclear receptor subfamily 5 group A member 2 (Homo sapiens) (O00482 whole entry, looked up): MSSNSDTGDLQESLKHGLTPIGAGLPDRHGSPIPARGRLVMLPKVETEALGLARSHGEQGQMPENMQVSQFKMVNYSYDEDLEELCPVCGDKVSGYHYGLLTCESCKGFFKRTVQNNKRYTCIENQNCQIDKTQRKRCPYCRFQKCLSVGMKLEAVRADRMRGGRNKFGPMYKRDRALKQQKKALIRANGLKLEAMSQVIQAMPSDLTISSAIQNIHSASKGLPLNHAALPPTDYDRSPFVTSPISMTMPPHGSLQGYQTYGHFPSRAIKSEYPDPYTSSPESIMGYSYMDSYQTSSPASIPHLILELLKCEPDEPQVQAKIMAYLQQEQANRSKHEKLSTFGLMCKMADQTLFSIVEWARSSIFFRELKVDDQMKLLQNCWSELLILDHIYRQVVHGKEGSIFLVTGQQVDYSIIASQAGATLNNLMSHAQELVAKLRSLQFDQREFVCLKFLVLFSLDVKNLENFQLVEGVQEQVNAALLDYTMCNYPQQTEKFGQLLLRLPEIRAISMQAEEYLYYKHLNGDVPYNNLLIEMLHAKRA

[3] = target: Steroidogenic factor 1 (Homo sapiens) (UniProt Q13285); assay: SF1 (NR5A1) inverse agonists, counter-screen for LRH-1 inverse agonist project, cell-based, luminescence, high throughput (AID 651614; in the data active = inhibition above about 44%;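 note: cells cotransfected with StAR promoter reporter and SF1 expression vector; 0% = vehicle on cells with receptor and 100% = vehicle on cells lacking receptor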); conditions: cell-based SF1 luciferase reporter, at 3.6 µM, stronger effect = higher value
Sequence of Steroidogenic factor 1 (Homo sapiens) (Q13285 whole entry, looked up, the tested form may be a part): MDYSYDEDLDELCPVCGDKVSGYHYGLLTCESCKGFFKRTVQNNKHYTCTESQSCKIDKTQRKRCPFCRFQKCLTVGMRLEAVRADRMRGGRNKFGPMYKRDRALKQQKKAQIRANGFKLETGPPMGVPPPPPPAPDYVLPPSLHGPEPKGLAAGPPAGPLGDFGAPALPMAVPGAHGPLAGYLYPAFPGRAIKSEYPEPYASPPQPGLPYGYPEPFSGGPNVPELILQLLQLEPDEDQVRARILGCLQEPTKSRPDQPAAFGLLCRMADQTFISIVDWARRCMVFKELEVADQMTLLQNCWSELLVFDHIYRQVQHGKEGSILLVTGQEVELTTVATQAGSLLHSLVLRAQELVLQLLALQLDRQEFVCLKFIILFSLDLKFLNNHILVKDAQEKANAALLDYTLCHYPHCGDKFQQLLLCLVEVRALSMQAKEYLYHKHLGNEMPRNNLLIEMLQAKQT

[4] = VP16 transactivation reporter inhibitors, counter-screen for LRH-1 inverse agonist project, cell-based, luminescence, high throughput (AID 651615; in the data active = inhibition above about 33%); conditions: Gal4-VP16 luciferase reporter cells, at 3.6 µM, stronger effect = higher value
[5] = test system: transactivating tegument protein VP16 (Human herpesvirus 1); assay: VP16 transactivation reporter inhibitors, counter-screen for SRC2 inhibitor project, cell-based, luminescence, single concentration (AID 652007; in the data active = inhibition above about 36%); conditions: cell-based VP16 transactivation luciferase reporter, at 8.9 µM, stronger effect = higher value
[6] = target: Nuclear receptor coactivator 2 (Homo sapiens) (UniProt Q15596); assay: SRC2 coactivator transcriptional activity inhibitors, confirmation, cell-based, luminescence, HEK293, triplicate (AID 652008;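 active = mean inhibition above 46.5%, the solvent-only control mean plus 3 SD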;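 note: 0% = DMSO-treated cells and 100% = Gossypol at 36 µM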); conditions: HEK293 GAL4-SRC2 luciferase reporter, at 8.9 µM, stronger effect = higher value
Sequence of Nuclear receptor coactivator 2 (Homo sapiens) (Q15596 whole entry, looked up, the tested form may be a part): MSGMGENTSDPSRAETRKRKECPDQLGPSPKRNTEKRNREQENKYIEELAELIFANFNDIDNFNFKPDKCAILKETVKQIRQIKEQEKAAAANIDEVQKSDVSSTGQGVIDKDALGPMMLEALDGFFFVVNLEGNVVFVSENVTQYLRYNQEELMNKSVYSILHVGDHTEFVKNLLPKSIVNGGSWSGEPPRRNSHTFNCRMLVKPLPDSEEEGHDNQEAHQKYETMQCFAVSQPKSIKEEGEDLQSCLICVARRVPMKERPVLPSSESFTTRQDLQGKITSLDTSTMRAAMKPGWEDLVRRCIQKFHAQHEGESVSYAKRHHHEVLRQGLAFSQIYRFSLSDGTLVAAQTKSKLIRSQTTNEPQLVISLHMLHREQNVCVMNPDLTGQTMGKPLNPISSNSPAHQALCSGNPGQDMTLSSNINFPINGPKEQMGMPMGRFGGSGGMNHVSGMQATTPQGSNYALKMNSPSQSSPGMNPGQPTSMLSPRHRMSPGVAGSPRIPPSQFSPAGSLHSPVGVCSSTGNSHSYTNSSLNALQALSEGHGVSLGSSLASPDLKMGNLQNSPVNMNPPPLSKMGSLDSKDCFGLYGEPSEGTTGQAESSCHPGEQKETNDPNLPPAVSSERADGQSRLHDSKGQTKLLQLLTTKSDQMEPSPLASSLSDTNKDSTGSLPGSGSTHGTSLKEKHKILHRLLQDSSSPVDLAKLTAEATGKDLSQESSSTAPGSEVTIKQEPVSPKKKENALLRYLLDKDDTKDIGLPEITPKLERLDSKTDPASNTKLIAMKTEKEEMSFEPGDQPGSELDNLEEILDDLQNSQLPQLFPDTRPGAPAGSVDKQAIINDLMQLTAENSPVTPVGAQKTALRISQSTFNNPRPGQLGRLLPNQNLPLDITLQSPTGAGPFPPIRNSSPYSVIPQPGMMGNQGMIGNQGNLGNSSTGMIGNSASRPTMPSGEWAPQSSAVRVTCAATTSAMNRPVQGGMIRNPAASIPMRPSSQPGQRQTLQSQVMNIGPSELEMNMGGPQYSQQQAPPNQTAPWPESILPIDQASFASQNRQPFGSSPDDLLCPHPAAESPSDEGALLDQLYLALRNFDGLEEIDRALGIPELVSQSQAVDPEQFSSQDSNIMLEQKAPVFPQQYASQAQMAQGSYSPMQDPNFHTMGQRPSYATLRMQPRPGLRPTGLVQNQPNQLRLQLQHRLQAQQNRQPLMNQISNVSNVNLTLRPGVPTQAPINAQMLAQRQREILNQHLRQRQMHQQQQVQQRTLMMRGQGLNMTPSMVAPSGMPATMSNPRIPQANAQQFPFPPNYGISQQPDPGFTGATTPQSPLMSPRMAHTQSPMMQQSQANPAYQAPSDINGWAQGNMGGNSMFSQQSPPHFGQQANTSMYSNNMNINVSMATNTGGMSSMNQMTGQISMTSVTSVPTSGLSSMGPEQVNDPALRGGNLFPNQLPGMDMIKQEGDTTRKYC

Row | Structure (SMILES) | inhibition [1] | inhibition [2] | inhibition [3] | inhibition [4] | inhibition [5] | inhibition [6]
1 | N#CC(=C1C=CC(=NO)C(Cl)=C1)c1ccccc1 | 26% (inactive) | 41.8% (active) | 61.3% (active) | 22.2% (inactive) | -5.64% (inactive) | 20.3% (inactive)
2 | O=C(NCCOc1cccnc1)c1ccc(OC2CCN(Cc3ccccn3)CC2)cc1 | 90.8% (active) | 105% (active) | 97.6% (active) | 87.7% (active) | 15.9% (inactive) | 56.5% (active)
3 | O=C(CCCc1ccccc1)c1ccc2c(c1)OCCO2 | 62.5% (active) | 7.99% (inactive) | 55.9% (active) | 26.2% (inactive) | 54.7% (active) | 73.9% (active)
4 | Cc1ccc(C(=O)Sc2cccccc2=O)cc1 | 98.1% (active) | 107% (active) | 98.6% (active) | 96.8% (active) | 92.9% (active) | 99.2% (active)
5 | Cc1ccnc2c1ccc1cccnc12 | 82.7% (active) | 108% (active) | 67.4% (active) | 65.5% (active) | -9.35% (inactive) | 29% (inactive)
6 | CC(C)(C)C(=O)Nc1cc2nn(-c3ccccc3)nc2cc1Cl | 48.3% (active) | 19.3% (inactive) | 43.6% (active) | 50.1% (active) | 88.2% (active) | 90.3% (active)
7 | CC(=O)NC(c1cccc([N+](=O)[O-])c1)c1ccc2cccnc2c1O (stereo not drawn) | 85.6% (active) | 100% (active) | 91.2% (active) | 83.9% (active) | 0.91% (inactive) | 31.1% (inactive)
8 | c1ccc2c(c1)CCN(c1ncnc3c1[nH]c1ccccc13)C2 | 25.5% (inactive) | 68.5% (active) | 69.5% (active) | 58.2% (active) | 25.4% (inactive) | 40.2% (inactive)
9 | Cc1cccc(/C=C(\c2nc3ccccc3[nH]2)S(=O)(=O)c2ccccc2)c1 | 43.2% (active) | 35.1% (inactive) | 48.8% (active) | 54.1% (active) | 10.3% (inactive) | 50.5% (active)
10 | CCC(C(=O)NCc1ccccc1)n1c(CSCCOc2ccccc2)nc2ccccc21 (stereo not drawn) | 21.1% (inactive) | 21.6% (inactive) | 25.1% (inactive) | 29% (inactive) | 19.5% (inactive) | 78.3% (active)
11 | COc1ccc(/C=C/c2nc3ccccc3c(=O)o2)cc1 | 38.6% (active) | -49.3% (inactive) | 37.2% (inactive) | -63% (inactive) | 38.4% (active) | 84.3% (active)
12 | C=CC(=O)N1C/C(=C/c2ccc(Cl)cc2)C(=O)/C(=C\c2ccc(Cl)cc2)C1 | 17.8% (inactive) | 84.7% (active) | 87.8% (active) | 65.8% (active) | 97% (active) | 88.4% (active)
13 | O=C(Nc1ccc(Cl)cc1)/C(=C/c1cccc(O)c1)c1nc2ccccc2s1 | 52% (active) | 78.1% (active) | 78.1% (active) | 71.2% (active) | 48.6% (active) | 80.7% (active)
14 | Brc1ccc2ncnc(NCc3ccccc3)c2c1 | 30.5% (active) | 72.4% (active) | 59.9% (active) | 80.8% (active) | 21.7% (inactive) | 54.5% (active)
15 | Cc1cc(C)n2c(Nc3ccc4c(c3)OCCO4)c(-c3cc4ccccc4o3)nc2n1 | -27.7% (inactive) | -26.8% (inactive) | -6.96% (inactive) | 0.38% (inactive) | -60.9% (inactive) | -12.5% (inactive)
16 | COc1ccc(NS(=O)(=O)c2ccc3c(c2)OCCO3)cc1OC | 10.4% (inactive) | 69.7% (active) | 67.5% (active) | 35.5% (active) | 10.1% (inactive) | 27.8% (inactive)
17 | CCN(CC)CCC(=O)N1C/C(=C/c2ccccc2)C(=O)/C(=C\c2ccccc2)C1 | 57.8% (active) | 84.4% (active) | 86.8% (active) | 76.2% (active) | 84.8% (active) | 23.6% (inactive)
18 | Cc1cc(C)c(C#N)c(Sc2nc(C)c([N+](=O)[O-])c(C)c2C#N)n1 | 3.51% (inactive) | 10.9% (inactive) | 9.59% (inactive) | 20.6% (inactive) | 12.9% (inactive) | 25.4% (inactive)
